According to PubChem BioAssay:
Records with an inconclusive call do not appear. For some assays here: Measured potencies and affinities stand elsewhere. Calls of active or inactive are those of the source. Unless noted, how the calls were made is not given here.

Assays:
[1] = molecular target: Calcium-dependent protein kinase 1 (Plasmodium falciparum (isolate 3D7)) (UniProt P62344); experiment: PfCDPK1 kinase inhibitors, biochemical, TCAMS library (AID 1159585; cut-off not given, nearly all actives have IC50 up to about 0.98 µM;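 further: inhibitors leave more ATP so luminescence rises with inhibition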); details: recombinant PfCDPK1, Kinase-Glo ATP depletion luminescence
[2] = molecular target: Plasmodium falciparum protein kinase 6 (PK6, PF3D7_1337100) (UniProt Q8IDW1); experiment: PfPK6 kinase inhibitors, biochemical, TCAMS library (AID 1159586); details: recombinant PfPK6, Kinase-Glo ATP depletion luminescence
[3] = molecular target: Protein kinase 7 (PK7), Plasmodium falciparum 3D7 (PF3D7_0213400) (UniProt Q7YTF7); experiment: inhibition of Plasmodium PK7 catalytic activity – biochemical, TCAMS antimalarial set, Kinase-Glo luminescence (AID 1159587); details: recombinant PfPK7, Kinase-Glo ATP depletion luminescence
[4] = molecular target: Calcium-dependent protein kinase 4 (Plasmodium falciparum (isolate 3D7)) (UniProt Q8IBS5); experiment: PfCDPK4 kinase inhibitors, biochemical, TCAMS library (AID 1159588; cut-off not given, nearly all actives have IC50 up to about 0.91 µM); details: recombinant PfCDPK4, Kinase-Glo ATP depletion luminescence
[5] = molecular target: ATP-dependent translocase ABCB1 (Homo sapiens) (UniProt P08183); experiment: P-glycoprotein substrate transport blockade – cell-based (AID 377; in the data active means fluorescence slope change above about 50%); details: MDR1-expressing cells, fluorescent substrate accumulation slope; stronger effect = higher value; concentration not given here
[6] = molecular target: 6-phosphogluconate dehydrogenase, decarboxylating (Homo sapiens) (UniProt P52209); experiment: inhibition of human phosphogluconate dehydrogenase – biochemical, recombinant enzyme, NADPH absorbance, primary screen (AID 1159550;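 active means at least 20% inhibition of 6-phosphogluconate dehydrogenase activity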); details: recombinant 6PGD, NADPH absorbance 341 nm; at 10 µM; stronger effect = higher value
[7] = compounds altering viability of human ES cells (AID 493140); details: human embryonic stem cell survival screen; stronger effect = higher value;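 further: cells exposed to compounds for four days before counting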
[8] = P. berghei load reduction in hepatocytes – cell-based, HepG2, luciferase luminescence, HepG2 viability, primary screen (AID 624349; in the data active means parasite load remaining mostly below about 12%, no sharp cut-off; inactive means mostly above about 10%;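 further: 100% = mean of DMSO negative control wells on the same plate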); details: P. berghei liver stage in HepG2, luciferase luminescence, concentration not given here; parasite load remaining: stronger effect = lower value; viability: measured here: HepG2 viability without parasites

Chain of Plasmodium falciparum protein kinase 6 (PK6, PF3D7_1337100) (Q8IDW1 1-305): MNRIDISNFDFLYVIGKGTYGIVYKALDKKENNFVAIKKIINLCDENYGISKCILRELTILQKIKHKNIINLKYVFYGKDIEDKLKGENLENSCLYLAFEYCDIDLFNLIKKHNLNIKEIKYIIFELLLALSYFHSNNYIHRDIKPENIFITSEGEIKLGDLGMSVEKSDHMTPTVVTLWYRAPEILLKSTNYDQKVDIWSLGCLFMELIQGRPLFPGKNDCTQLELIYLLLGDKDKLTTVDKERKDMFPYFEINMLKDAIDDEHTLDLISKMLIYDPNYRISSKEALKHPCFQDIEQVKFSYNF
Chain of Calcium-dependent protein kinase 1 (Plasmodium falciparum (isolate 3D7)) (P62344 whole entry, looked up): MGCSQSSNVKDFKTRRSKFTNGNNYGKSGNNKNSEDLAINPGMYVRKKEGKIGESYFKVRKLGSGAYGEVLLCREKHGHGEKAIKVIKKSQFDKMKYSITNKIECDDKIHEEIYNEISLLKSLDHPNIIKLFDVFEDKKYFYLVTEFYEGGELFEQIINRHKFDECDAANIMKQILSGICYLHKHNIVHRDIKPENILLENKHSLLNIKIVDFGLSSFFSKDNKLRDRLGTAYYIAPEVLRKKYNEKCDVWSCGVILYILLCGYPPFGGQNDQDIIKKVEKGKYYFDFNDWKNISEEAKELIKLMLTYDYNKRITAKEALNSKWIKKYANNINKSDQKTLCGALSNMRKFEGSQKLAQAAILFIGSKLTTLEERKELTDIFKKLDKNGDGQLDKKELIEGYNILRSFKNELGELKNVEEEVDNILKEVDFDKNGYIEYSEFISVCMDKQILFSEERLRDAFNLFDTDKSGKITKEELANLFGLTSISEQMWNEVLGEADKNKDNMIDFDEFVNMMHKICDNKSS
Chain of Calcium-dependent protein kinase 4 (Plasmodium falciparum (isolate 3D7)) (Q8IBS5 whole entry, looked up): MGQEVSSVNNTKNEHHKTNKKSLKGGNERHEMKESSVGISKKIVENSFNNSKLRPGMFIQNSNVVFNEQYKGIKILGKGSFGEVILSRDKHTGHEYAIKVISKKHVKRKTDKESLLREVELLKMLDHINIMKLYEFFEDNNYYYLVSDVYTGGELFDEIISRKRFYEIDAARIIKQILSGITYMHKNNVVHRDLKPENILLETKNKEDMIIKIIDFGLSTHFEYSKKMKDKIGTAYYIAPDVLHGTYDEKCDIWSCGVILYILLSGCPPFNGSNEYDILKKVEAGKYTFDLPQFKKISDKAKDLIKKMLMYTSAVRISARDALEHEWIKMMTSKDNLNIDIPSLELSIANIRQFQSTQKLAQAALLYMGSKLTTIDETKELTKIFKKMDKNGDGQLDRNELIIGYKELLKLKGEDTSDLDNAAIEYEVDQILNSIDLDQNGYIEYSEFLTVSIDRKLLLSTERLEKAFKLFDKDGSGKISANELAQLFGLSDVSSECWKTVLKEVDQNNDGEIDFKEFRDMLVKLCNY
Chain of Protein kinase 7 (PK7), Plasmodium falciparum 3D7 (PF3D7_0213400) (Q7YTF7 1-343): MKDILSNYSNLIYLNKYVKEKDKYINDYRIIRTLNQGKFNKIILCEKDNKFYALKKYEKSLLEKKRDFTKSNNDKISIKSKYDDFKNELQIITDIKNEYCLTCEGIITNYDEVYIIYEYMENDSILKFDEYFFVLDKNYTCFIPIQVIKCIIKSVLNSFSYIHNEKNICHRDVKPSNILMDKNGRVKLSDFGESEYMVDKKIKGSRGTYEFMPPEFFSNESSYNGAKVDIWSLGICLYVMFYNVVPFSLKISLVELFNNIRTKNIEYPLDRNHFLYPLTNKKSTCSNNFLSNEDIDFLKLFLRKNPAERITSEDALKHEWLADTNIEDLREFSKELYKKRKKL
Chain of 6-phosphogluconate dehydrogenase, decarboxylating (Homo sapiens) (P52209 whole entry, looked up): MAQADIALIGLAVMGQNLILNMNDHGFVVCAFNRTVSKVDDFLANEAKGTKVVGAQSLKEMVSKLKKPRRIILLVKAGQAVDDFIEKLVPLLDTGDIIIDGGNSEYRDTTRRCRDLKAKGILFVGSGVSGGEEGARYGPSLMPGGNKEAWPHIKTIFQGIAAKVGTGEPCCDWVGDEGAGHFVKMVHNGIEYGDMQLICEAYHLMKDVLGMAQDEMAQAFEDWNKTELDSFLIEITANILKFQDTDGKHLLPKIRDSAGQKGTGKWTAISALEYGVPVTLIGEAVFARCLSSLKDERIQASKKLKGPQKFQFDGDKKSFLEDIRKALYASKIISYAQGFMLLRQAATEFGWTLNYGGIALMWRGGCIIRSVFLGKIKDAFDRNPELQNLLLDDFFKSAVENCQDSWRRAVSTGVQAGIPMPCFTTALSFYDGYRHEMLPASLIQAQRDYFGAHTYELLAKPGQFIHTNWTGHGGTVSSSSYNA
Chain of ATP-dependent translocase ABCB1 (Homo sapiens) (P08183 whole entry, looked up): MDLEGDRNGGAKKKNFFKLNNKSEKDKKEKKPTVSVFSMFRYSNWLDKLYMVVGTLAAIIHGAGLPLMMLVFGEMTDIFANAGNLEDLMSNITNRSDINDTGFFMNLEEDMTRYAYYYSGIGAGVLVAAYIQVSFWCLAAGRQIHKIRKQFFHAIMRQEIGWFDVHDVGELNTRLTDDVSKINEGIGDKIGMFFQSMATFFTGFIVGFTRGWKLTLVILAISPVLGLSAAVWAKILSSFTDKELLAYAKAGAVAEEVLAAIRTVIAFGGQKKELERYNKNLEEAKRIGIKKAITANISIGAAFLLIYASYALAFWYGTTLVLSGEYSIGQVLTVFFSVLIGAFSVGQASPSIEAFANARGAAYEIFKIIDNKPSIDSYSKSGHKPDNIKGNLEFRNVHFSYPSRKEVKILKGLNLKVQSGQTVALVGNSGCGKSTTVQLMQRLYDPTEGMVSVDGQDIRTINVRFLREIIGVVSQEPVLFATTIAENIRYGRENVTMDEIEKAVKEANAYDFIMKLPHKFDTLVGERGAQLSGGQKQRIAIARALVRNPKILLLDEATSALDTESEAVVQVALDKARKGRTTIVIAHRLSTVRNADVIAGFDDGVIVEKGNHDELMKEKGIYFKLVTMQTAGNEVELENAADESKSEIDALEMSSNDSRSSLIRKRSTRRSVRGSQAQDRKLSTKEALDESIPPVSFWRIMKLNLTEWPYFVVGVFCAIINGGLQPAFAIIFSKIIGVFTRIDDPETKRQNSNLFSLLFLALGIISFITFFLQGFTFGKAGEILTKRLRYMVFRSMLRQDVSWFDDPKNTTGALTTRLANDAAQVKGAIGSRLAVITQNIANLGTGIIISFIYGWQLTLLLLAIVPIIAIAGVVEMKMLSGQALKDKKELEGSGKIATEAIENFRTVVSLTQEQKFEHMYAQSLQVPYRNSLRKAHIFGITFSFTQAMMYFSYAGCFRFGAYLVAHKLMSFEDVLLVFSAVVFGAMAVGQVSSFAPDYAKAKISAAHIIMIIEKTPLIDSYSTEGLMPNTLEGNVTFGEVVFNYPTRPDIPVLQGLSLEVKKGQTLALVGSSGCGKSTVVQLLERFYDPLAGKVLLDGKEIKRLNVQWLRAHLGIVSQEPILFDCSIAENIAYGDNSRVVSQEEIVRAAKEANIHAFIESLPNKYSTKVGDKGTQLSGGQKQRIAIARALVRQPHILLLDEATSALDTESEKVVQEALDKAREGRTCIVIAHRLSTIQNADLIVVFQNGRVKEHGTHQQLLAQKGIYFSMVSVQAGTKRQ

Oc1cccc(-c2nc(-c3ccc4oc5ccc(-c6nc(-c7cccc(O)c7)[nH]c6-c6ccccc6)cc5c4c3)c(-c3ccccc3)[nH]2)c1
inactive: outcome [1] | outcome [2] | outcome [3] | outcome [4]

COc1ccc(Nc2nc(N/N=C/c3cc(Cl)ccc3O)nc(Nc3ccccc3)n2)cc1
inactive: outcome [1] | outcome [2] | outcome [3] | outcome [4]

Cc1cc(-c2cc(-c3ccc(OCCN(C)C)cc3)[nH]c2-c2ccc3c(c2)CC/C3=N\O)ccn1
inactive: outcome [1] | outcome [2] | outcome [3] | outcome [4]

COc1cc(/C=N/Nc2ccnc3cc(Cl)ccc23)ccc1O
inactive: outcome [1] | outcome [2] | outcome [3] | outcome [4]

c1cc2nc(CCCCc3nc4ccc(C5=N[C@@H]6CCCC[C@@H]6N5)cc4[nH]3)[nH]c2cc1C1=N[C@@H]2CCCC[C@@H]2N1
inactive: outcome [1] | outcome [2] | outcome [3] | outcome [4]

Nc1cc(/C=C/c2ccc(O)cc2)nc2ccccc12
inactive: outcome [1] | outcome [2] | outcome [3] | outcome [4]

COc1cc(-c2nc(-c3ccc4c(c3)CC/C4=N\O)c(-c3ccncc3)[nH]2)ccc1OCCN1CCN(C)CC1
inactive: outcome [1] | outcome [2] | outcome [3] | outcome [4]

COc1ccc2nc(C)cc(N/N=C/c3cc(C)ccc3O)c2c1
inactive: outcome [1] | outcome [2] | outcome [3] | outcome [4]

CN(C)c1cc(N/N=C/c2cc(Cl)ccc2O)nc(N(C)C)n1
inactive: outcome [1] | outcome [2] | outcome [3] | outcome [4]

CO[C@@H]1[C@@H](OC2OC(C)C(OC3CC(C)(O)C(O)C(C)O3)C(N(C)C)C2O)[C@@H](CC=O)C[C@@H](C)[C@@H](OC2CCC(N(C)C)C(C)O2)/C=C/C=C/C[C@@H](C)OC(=O)C[C@H]1O (stereo partly drawn)
inactive: fluorescence slope change [5] 23.5% | inhibition [6] 5.19%

O=C(Cc1ccc[n+]([O-])c1)Nc1cccc(-c2cccc(-c3nc4ccc(F)cc4[nH]3)c2)c1
inactive: outcome [1] | outcome [2] | outcome [3] | outcome [4]

CCOc1cc(/C=C/c2nc3ccccc3c(=O)[nH]2)cc(Cl)c1O
inactive: outcome [1] | outcome [2] | outcome [3] | outcome [4]

CNC1C(O)C(OC2C(N)CC(N)C(OC3OC(CN)=CCC3N)C2O)OCC1(C)O (stereo not drawn)
inactive: fluorescence slope change [5] 28.9% | survival [7] 9.33 | parasite load remaining [8] 81.3% | inhibition [6] 0.544%
80.5%: viability [8]

CN(C)C[C@H](O)[C@H](c1ccccc1)c1ccc(Cl)cc1
inactive: outcome [1] | outcome [2] | outcome [3] | outcome [4]

CN(C)CCCOc1ccc(-c2nc(-c3ccc4c(c3)CC/C4=N\O)c(-c3ccncc3)[nH]2)cc1
inactive: outcome [1] | outcome [2] | outcome [3] | outcome [4]

C=CC[C@@H](C[C@H](O)[C@H](Cc1ccccc1)NC(=O)c1ccc(-c2cccnn2)cc1)C(=O)NC1CCCCC1
inactive: outcome [1] | outcome [2] | outcome [3] | outcome [4]

COc1ccc2nc(/N=C(\N)NC(=O)Nc3ccccc3)nc(C)c2c1
inactive: outcome [1] | outcome [2] | outcome [3] | outcome [4]

NC(N)=N/N=C/c1c[nH]c2ccc(-c3ccccc3)cc12
inactive: outcome [1] | outcome [2] | outcome [3] | outcome [4]

COc1ccc(Nc2nc(N/N=C/c3ccc(O)cc3)nc(Nc3ccc([N+](=O)[O-])cc3)n2)cc1
inactive: outcome [1] | outcome [2] | outcome [3] | outcome [4]

Oc1ccc2ccccc2c1/C=N/Nc1nc(Nc2ccccc2)nc(N2CCOCC2)n1
inactive: outcome [1] | outcome [2] | outcome [3] | outcome [4]

O/N=C1\CCc2cc(-c3nc(-c4ccc(OCCN5CCCCC5)cc4)[nH]c3-c3ccncc3)ccc21
inactive: outcome [1] | outcome [2] | outcome [3] | outcome [4]

COc1ccc(N=[N+]([O-])c2ccccc2[N+]([O-])=Nc2ccc(OC)cc2)cc1
inactive: outcome [1] | outcome [2] | outcome [3] | outcome [4]

Nc1c2c(nc3ccccc13)/C(=C/c1ccc(O)cc1)CCC2
inactive: outcome [1] | outcome [2] | outcome [3] | outcome [4]

CCCCCC(C)C(C)c1cc(O)c2c(c1)OC(C)(C)C/C2=C\c1ccncc1 (stereo not drawn)
inactive: outcome [1] | outcome [2] | outcome [3] | outcome [4]

O=C1C=CC(=C2NC(c3ccccc3)=C(c3ccc4oc5ccc(C6=C(c7ccccc7)NC(=C7C=CC(=O)C=C7)N6)cc5c4c3)N2)C=C1
inactive: outcome [1] | outcome [2] | outcome [3] | outcome [4]

CN(C)c1nc(NCc2ccccc2)nc(N/N=C/c2cc([N+](=O)[O-])ccc2O)n1
inactive: outcome [1] | outcome [2] | outcome [3] | outcome [4]

Oc1ccc2ccccc2c1/C=N/Nc1nc(Nc2ccccc2)nc(Nc2ccccc2)n1
inactive: outcome [1] | outcome [2] | outcome [3] | outcome [4]

CCC[C@H](C(=O)NCCc1cccc(OC)c1)N1C(=O)c2c(ccc(OC)c2OC)C1C(=O)Nc1c(C)cccc1C (stereo partly drawn)
inactive: outcome [1] | outcome [2] | outcome [3] | outcome [4]

COc1ccc(Nc2nc(N/N=C/c3cc(Br)c(O)cc3O)nc(Nc3ccc([N+](=O)[O-])cc3)n2)cc1
inactive: outcome [1] | outcome [2] | outcome [3] | outcome [4]

O=C(N/C=N/c1cc([N+](=O)[O-])c(-c2ccncc2)n1-c1ccccc1)c1cccc(O)c1
inactive: outcome [1] | outcome [2] | outcome [3] | outcome [4]

Cc1cccc2[nH]c(-c3cccc(-c4ccc(NC(=O)Cc5ccc[n+]([O-])c5)cc4)c3)nc12
inactive: outcome [1] | outcome [2] | outcome [3] | outcome [4]

N=C(N)c1ccc(/C=C/c2ccc(C(=N)N)cc2O)cc1
inactive: outcome [1] | outcome [2] | outcome [3] | outcome [4]

CCN(CC)CCCN=c1ccn(O)c2cc3ccccc3cc12
inactive: outcome [1] | outcome [2] | outcome [3] | outcome [4]

O=C(O)CCSSc1cccc[n+]1[O-]
inactive: outcome [1] | outcome [2] | outcome [3] | outcome [4]

Cc1cccc2[nH]c(-c3cccc(-c4cccc(NC(=O)Cc5ccc[n+]([O-])c5)c4)c3)nc12
inactive: outcome [1] | outcome [2] | outcome [3] | outcome [4]

C/C(=N\NC(N)=O)C1=C(O)C(c2ccccc2)N(C2CCCCC2)C1=O (stereo not drawn)
inactive: outcome [1] | outcome [2] | outcome [3] | outcome [4]
